This is a sample that favours compounds with a hit; in the whole collection about 19% have one here.
IL-1B inflam inh: blocks inflammasome-driven IL-1 beta release; THP-1 LPS/ATP IL-1B secretion, AlphaLISA, 16 h; hits give low values; 360,000 compounds, 4.7% hits; activity change, % at 57.5 µM; in the data active means activity change below about -50%; inconclusive means mostly about -30% to -49%
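Secreted IL-1B measured by AlphaLISA bead assay after 16 h compound exposure of THP-1 cells; compounds (final up to 57.5 uM) added 1 h before LPS (250 ng/mL) and ATP (1.25 mM) stimulation; lower signal means less secretion.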
Chronic BCR inh: inhibitors of chronic active B-cell receptor signaling. ABC-DLBCL IkBa-CBG/CBR reporter, luminescence ratio, 4 h. Potency, µM (highest dose often 46.1 µM), usual class: inhibitors. 340,000 compounds, 0.05% hits; active means well fitted inhibition curve with a large enough effect in the signal ratio, with a control signal flat, not every such curve was filed as active; inconclusive means small, poorly fitted or top-dose-only effect, or effect the other way, or a change in a side signal; the % refers to the signal ratio
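TMD8 ABC-DLBCL cells carrying doxycycline-inducible green luciferase fused to IkappaBalpha plus unfused red luciferase were exposed to compounds (up to 46 uM) for 4 hrs at 37C. Activity came from the overlap-corrected green/red luminescence ratio.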
DT40 TDP1 CPT: growth inhibition of DT40 Tdp1-/-;hTDP1 cells with camptothecin (screen for TDP1 inhibitors); Potency, µM (titrated, usually from 46.2 µM), hits mostly inhibitors; chicken DT40 Tdp1-/-;hTDP1 cells + 20 nM CPT, ATP luminescence, 48 h; 420,000 compounds, 12% hits; further: nearly all actives have a fitted effect of over 55% in size
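Cell growth measured by CellTiter-Glo luminescence after a minimum 48 h, 37 C compound exposure with 20 nM CPT in Tdp1-knockout DT40 cells stably expressing hTDP1, seeded 400/well; qHTS titration format.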
DT40 TDP1 no CPT: qHTS for Inhibitors of human tyrosyl-DNA phosphodiesterase 1 (TDP1): qHTS in cells in absence of CPT; DT40 Tdp1-/- hTDP1 cells, no CPT, ATP luminescence, 48 h; Potency, µM (doses to about 46.2 µM), usual class: inhibitors; AID 686978, 2013; 420,000 compounds, 15% hits; further: nearly all actives have a fitted effect of over 55% in size
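Chicken DT40 Tdp1-/- cells complemented with human TDP1, screened without camptothecin (DMSO vehicle only), 400 cells/well. Compounds pin-transferred, cells incubated at 37 °C for at least 48 hr. Growth read as ATP-dependent luminescence (CellTiter-Glo, 30 min at RT).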
SW480 rereplic: DNA re-replication induction in SW480 cells | 340,000 compounds, 1.8% hits | AID 624297 | SW480 DNA re-replication, Hoechst DNA content imaging, 48 h | Potency, µM (highest dose often 46.1 µM), usual class: activators; further: nearly all actives have a fitted effect of over 55% in size
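Readout is total intensity of Hoechst-stained nuclei, excited at 405 nm and collected at 500-530 nm. Compound treatment lasted 48 hr at 37 C in 5% CO2 before staining.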
MCF10A rereplic: inducers of DNA re-replication in MCF 10A breast cells; MCF 10A DNA re-replication, Hoechst nuclear intensity, 48 h; 350,000 compounds, 2.9% hits; Potency, µM (top dose mostly 46.1 µM), usual class: activators; further: nearly all actives have a fitted effect of over 50% in size
Numbers stand for hits; . = inactive; ? = inconclusive; / = no result given; [ ] = another dose, or the depositor's remark. Unless noted, the call rests on the fitted dose curve; in most records, active means well fitted curve in the direction sought with a large enough effect; inconclusive means small, poorly fitted or top-dose-only effect, or another doubt; inactive means no such curve, though single readings can be large; an effect the other way counts as inactive or inconclusive.

SMILES	IL-1B inflam inh	Chronic BCR inh	DT40 TDP1 CPT	DT40 TDP1 no CPT	SW480 rereplic	MCF10A rereplic
Cc1sc2ncnc(Sc3nnnn3-c3ccccc3)c2c1C	-101.1	?	5.8µM	7.08µM	?	?
COc1ccc(Cl)cc1NC(=O)CN(C)C(=O)c1ccc(COc2ccccc2)cc1	?	.	?	?	?	?
Cc1cc(NC(=O)Nc2cccc([N+](=O)[O-])c2)no1	.	.	.	.	.[1.84 µM]	.
Cc1nnc(N/N=C/c2cc([N+](=O)[O-])c(N3CCC(C)CC3)cc2N2CCC(C)CC2)n1N	-68.0	.	.	?	?	?
Cc1ccc(NC(CNS(=O)(=O)c2ccc(Cl)cc2)c2ccccc2)cc1 (configuration not stated)	?	.	21µM	23µM	.	?
O=C(CSc1nc2c([nH]c3ccccc32)c(=O)n1-c1ccc(F)cc1)N1CCc2ccccc21	/	/	.	?	/	/
Cn1c(=O)c2c(nc(SCCN3CCOCC3)n2C)n(C)c1=O	.	.	.	?	.	.
CCCN1CCN(CCNC(=O)Nc2cc(C)ccc2OC)CC1	/	/	.	.	/	/
CCOc1ccc(S(=O)(=O)Nc2cccc(C)c2)c2cccnc12	.	.	12µM	18µM	.	.
O=C(O)c1ccccc1NC(=O)c1ccccc1Nc1ccccc1	.	?	?	?	.	?
Nc1ccc(-c2nc3cc(N)ccc3o2)cc1	-53.5	.	.	.	.	.
COc1ccc(OC)c(CN2C(=O)CSCC2(C)C(=O)Nc2c(C)cccc2C)c1 (configuration not stated)	-67	/	.	.	/	/
Oc1c(CN2CCCCC2)ccc2cccnc12	-98	/	1.6µM	1µM	5.2µM	.
Cc1ccc(S(=O)(=O)N[C@@H](C)C(=O)OCC(=O)N2c3ccccc3NC(=O)C2(C)C)cc1	.	.	.	.	.	.
O=C(CN1CSCC1=O)N1CCN(S(=O)(=O)c2ccc(Cl)cc2)CC1	.	.	.	.	.	.
COc1cc(NC(=O)CN2CCN(S(=O)(=O)c3ccc(C(C)C)cc3)CC2)cc(OC)c1	?	.	.	?	.	.
CC(NC(=O)CN(C)Cc1cccc(Cl)c1)c1ccccc1 (configuration not stated)	.	.	.	?	.	.
Cc1nn(CC(=O)Nc2nnc(C(C)C)s2)c(=O)c2ccccc12	.	?	.	.	.	.
Cc1cccc(CCNC(=O)c2ccc3c(c2)N(Cc2ccccc2F)C(=O)c2ccccc2S3)c1	/	.	.	?	/	/
O=C(Nc1cccc(Cl)c1)Nc1cc(S(=O)(=O)N2CCCCC2)ccc1Cl	-88.4	?	?	?	?	6.51µM
COc1ccc(CNC(=O)CCc2nc3cccnc3n2Cc2ccc(OC)cc2)cc1	/	/	.	.	/	/
CCC1CCCCN1S(=O)(=O)c1ccc(NC(=O)c2snnc2C)cc1 (configuration not stated)	?	.	?	?	.	?
CCOC(=O)N1CCC(N2CCN(C3CCCC3)C(CCO)C2)CC1 (configuration not stated)	.	.	.	.	.	.
CCc1ccc([C@@H]2CC=C(C(=O)O)[C@H](c3ccc(Cl)cc3)N2S(=O)(=O)c2ccc(C)cc2)cc1	.	.	.	.	.	13µM
CCC1CCCCN1CCCNC(=O)c1cn(CC)c2ccc(S(=O)(=O)N(C)C3CCCCC3)cc2c1=O (configuration not stated)	?	.	?	21µM	.	.
SMILES	IL-1B inflam inh	Chronic BCR inh	DT40 TDP1 CPT	DT40 TDP1 no CPT	SW480 rereplic	MCF10A rereplic
Cc1cccc(NC(=O)C2CCCN(c3ncnc4c3nc3n4CCCCC3)C2)n1 (configuration not stated)	.	.	10.3µM	7.31µM	.	.
Clc1cccc(CN2CCSCC2)c1	.	.	.	.	.	.
O=C1CCN(c2ccccc2)N1	.	/	29µM	.	.	.
Fc1ccccc1-c1nc2nc3ccccc3nc2n1CC1CCCO1 (configuration not stated)	.	.	?	?	.	.
CCCCCCN1C[C@H](O)[C@@H](n2cc(C3CC3)nn2)C[C@@H]1c1ccc(C)cc1	.	/	?	26µM	/	/
c1ccc2c(N3CCOCC3)c3c(nc2c1)CCC3	.	.	.	.	.	.
CC(CC(=O)Nc1ccc(Cl)c(S(=O)(=O)N2CCOCC2)c1)c1ccccc1 (configuration not stated)	.	?	?	?	.	?
CCc1ccc2c(CC(=O)NNC(=O)c3ccncc3)coc2c1	.	.	.	.	.	.
CO[C@H]1[C@H](NC(=O)c2ccsc2)c2ccccc2C12CCN(Cc1cccn1-c1ccccn1)CC2	/	/	.[9.04 µM]	.	/	/
COc1ccc(/C(C)=N/NC(=S)NCCc2ccccc2)c(O)c1	.	?	0.651µM	0.581µM	.	?
Cc1ccc2ncc3c(-c4ccc(F)cc4)nn(-c4cccc(F)c4)c3c2c1	/	/	.	.	/	/
CN(C)S(=O)(=O)c1ccc(S(=O)(=O)N2CCCC(C(=O)NC3CCCC3)C2)cc1 (configuration not stated)	.	.	?	2.91µM	.	.
C=CCN(c1ccccc1)S(=O)(=O)c1cccc(C(=O)N(CC)CC(=O)Nc2c(F)cccc2F)c1	.	.	23µM	15µM	.	.
COc1ccc(NS(=O)(=O)c2ccc3c(c2)CC(C)N3C(C)=O)c(OC)c1 (configuration not stated)	/	/	18µM	21µM	/	/
O=C(CSCc1ccc(Cl)cc1)Nc1ccccc1C(=O)N1CCOCC1	.	.	.	?	.[9.22 µM]	.
COc1ccc(-c2csc(NC(=O)C3CSC4(C)CCC(=O)N34)n2)c(OC)c1 (configuration not stated)	-71	.	?	23µM	.	.
CC1CCCN(c2nc3ccsc3c(=O)s2)C1 (configuration not stated)	.	?	.	.	.	18µM

High-throughput results: PubChem BioAssay, National Center for Advancing Translational Sciences (NCATS)
